GIRK2 act: GIRK2 channel activation | hit rate 0.05% among 63,000 | HEK293-GIRK2 thallium flux, Thallos fluorescence, MPD | calls only for hits at 25 µM | P48051; call rule not given here
Target sequence (P48051 whole entry, looked up): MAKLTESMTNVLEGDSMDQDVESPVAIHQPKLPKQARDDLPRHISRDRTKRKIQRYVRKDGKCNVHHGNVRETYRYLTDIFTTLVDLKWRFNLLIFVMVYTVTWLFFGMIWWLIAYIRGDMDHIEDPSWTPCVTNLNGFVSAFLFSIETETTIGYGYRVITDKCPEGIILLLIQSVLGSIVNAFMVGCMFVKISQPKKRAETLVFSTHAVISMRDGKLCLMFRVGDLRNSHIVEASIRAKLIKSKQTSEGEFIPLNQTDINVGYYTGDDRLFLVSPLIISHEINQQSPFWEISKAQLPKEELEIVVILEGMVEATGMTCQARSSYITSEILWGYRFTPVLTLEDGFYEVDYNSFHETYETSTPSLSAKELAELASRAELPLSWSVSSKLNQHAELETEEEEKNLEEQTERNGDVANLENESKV
The depositor's hits bear a star; i = inactive; + = active, no number. The sample as a whole holds a higher share of hits than the screen did.

SMILES | GIRK2 act
COCCCNC(=O)CSc1nc(-c2ccccc2)[nH]c1-c1ccc(OC)cc1 | i
N#Cc1ccc(Cl)cc1NC(=O)c1cnn2c1OCCC2 | i
Cc1ccc(S(=O)(=O)C(NC(=O)c2ccco2)C(=O)N2CCN(C(=O)c3ccco3)CC2)cc1 (stereo unspecified) | i
C=C(C)COc1ccc2c(c1)O/C(=C\c1cccc(OC)c1OC)C2=O | i
COc1ccc(OC)c2sc(NC(=O)Nc3c(F)cccc3F)nc12 | i
COc1ccc(NC(=O)c2nnn(-c3ccccc3C)c2-c2ccncc2)c(C)c1 | +
Cc1nc(-n2nc(-c3cccs3)cc2NC(=O)CC(c2ccccc2)c2ccccc2)[nH]c(=O)c1C | i
CCN(CC)c1ccc(C2C(C(=O)OC)=C(C)N=C3SCC(=O)N32)cc1 (stereo unspecified) | i
CCOC(=O)c1cn[nH]c1S(=O)(=O)N1CCN(c2cccc(C)c2)C(C)C1 (stereo unspecified) | +
CN1CCN(c2ncc(NC(=O)Nc3ccc(Cl)c(C(F)(F)F)c3)cn2)CC1 | +
O=C(NCCC1=CCCCC1)C(=O)Nc1ccccc1[N+](=O)[O-] | i
CCN1CCN(CCOc2ccc3c(C)c(-c4ccc(Cl)cc4)c(=O)oc3c2)CC1 | i
COc1ccccc1-n1c(-c2ccccc2)cn2c3c(=O)n(CC(C)=O)c(=O)n(C)c3nc12 | i
CCCNC(=O)CSc1nnc(C)c2cnn(-c3ccc(C)c(C)c3)c12 | i
Cc1cc(=O)[nH]c(-n2nc(-c3cccs3)cc2NC(=O)C2(c3ccc(Cl)cc3)CCCC2)n1 | i
O=C(NCc1ccc(F)c(Cl)c1)c1nnn(-c2ccccc2)c1-c1ccccn1 | i
CC1=C(C(=O)OC(C)C)C(c2ccc(Cl)cc2Cl)NC(=O)N1 (stereo unspecified) | i
O=C(Nc1cc(Cl)ccc1O)c1cnn2c1OCCC2 | +
CCN(C(=O)c1nnn(-c2ccc(OC)cc2)n1)c1ccccc1C | i
CC(C)(C)OC(=O)COc1ccc2c(=O)c(-c3ccccc3)c(C(F)(F)F)oc2c1 | i
O=C(NCCC1=CCCCC1)C1CCN(c2nc3ccsc3c(=O)n2Cc2ccccc2)CC1 | i
COc1ccc(SCC2CCN(C(=O)C3CCN(S(C)(=O)=O)CC3)CC2)cc1 | i
O=C(Cn1nc2c(c1NC(=O)c1ccc(Br)o1)CSC2)NCc1ccccc1 | i
COC(=O)c1c(S(=O)(=O)N2CCN(c3cccc(Cl)c3)CC2)n[nH]c1C | +
COc1cc(OC)c(NC(=O)c2nnn(-c3ccccc3C)c2-c2ccncc2)cc1Cl | +
SMILES | GIRK2 act
CC(=O)Nc1ccc(NC(=O)c2c(C)coc2C)cc1 | i
O=C1NC(=O)C(C(=S)Nc2ccccc2)C(=O)N1 | i
CSc1ccccc1NC(=O)C(=O)NCC1(CO)CC1 | i
Cc1ccc(CNC(=O)CSc2ncccc2-c2nc(-c3ccc(C)cc3)no2)cc1 | i
CN1CCc2c(sc(NC(=O)Cc3ccccc3)c2-c2nc3ccccc3s2)C1 | i
CC(=O)c1cccc(S(=O)(=O)NCC2CCN(C(=O)c3cccnc3)CC2)c1 | i
COCCCNC(=O)CSc1nc(-c2ccc(F)cc2)[nH]c1-c1ccc(F)cc1 | +
COc1ccc(CNC(=O)c2nnn(Cc3nc(-c4ccccc4)oc3C)c2N)cc1 | i
CCOC(=O)c1c(S(=O)(=O)N2CCN(c3ccc(Cl)cc3)CC2)n[nH]c1C | i
COc1cccc(NC(=O)NCC(O)c2ccc3c(c2)CCO3)c1OC (stereo unspecified) | i
O=C(Nc1nc2c(s1)CN(S(=O)(=O)C1CC1)CC2)c1ccsc1 | i
CS(=O)(=O)Nc1cccc(NC(=O)/C=C/c2cccs2)c1 | i
COc1ccc2cccc(NC(=O)c3nc4ccccc4s3)c2n1 | i
COc1ccc(-c2c(C(F)(F)F)oc3cc(OCC(=O)OC(C)(C)C)ccc3c2=O)cc1 | i
Cc1ccc(C(=O)Nc2nnc(-c3cccs3)o2)cc1 | i
O=C(NCC1CCN(Cc2cccs2)CC1)c1ccsc1 | i
CC1CCCN(CC(O)COc2ccc(-c3ccccc3)cc2)C1 (stereo unspecified) | i
Cc1ccc(N2CCCS2(=O)=O)cc1NC(=O)N1CCNC1=O | i
CC1C(=O)N2CCCc3cc(NC(=O)C(=O)NCC(O)(c4ccccc4)C4CC4)cc1c32 (stereo unspecified) | +
COc1ccccc1NC(=O)C1CCN(c2ccc(=O)n(C)n2)CC1 | i
COC(=O)N1CCc2ccc(Br)cc2C1C(=O)Nc1nccs1 (stereo unspecified) | +
Cc1cc(NC(=O)CCCN2C(=O)c3ccccc3C2=O)sn1 | i
Cc1ccc(S(=O)(=O)NCCn2cnc(-c3ccc(F)cc3)cc2=O)s1 | i
COc1ccc(S(=O)(=O)N=C2C=C(Nc3ccc(C)cc3)C(=O)c3ccccc32)cc1 | i
O=C(c1cccc(Cl)c1)N1CCC(Cn2ccnc2-c2ccccc2)CC1 | i
